Assay outcomes from PubChem BioAssay.
ERAP1 inh = blocks human ERAP1 aminopeptidase activity. Q9NZ08. recombinant ERAP1, Leu-AMC fluorescence, 60 min. inhibition, % at 10.7 µM. 340,000 compounds, 0.15% hits. AID 652197;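 active = mean replicate inhibition of at least 30%, or all replicates individually reaching that 30% level; inactive = mean below 30% and not every replicate reaching it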;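 also: 0% = neutral control wells and 100% = L-leucinethiol positive control wells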
MLL AF4-AF9 inh = inhibitors of human MLL-AF4/AF9 interaction. 350,000 compounds, 0.47% hits. inhibition, % at 10 µM. AID 651704. AlphaScreen, biotin-AF4 peptide binding to FLAG-AF9. P42568;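 active = every replicate reaching a set inhibition limit, whatever the replicate mean, cut at about 25% in these data; inconclusive = mean inhibition reaches that limit but some replicates miss it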;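 also: 0% = plate neutral control median and 100% = total signal loss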
DENV2 CPE rescue = protects cells from dengue virus 2 cytopathic effect; DENV2-infected cells, cytopathic effect rescue, plate reader; CPE inhibition, % at 9.99 µM; 350,000 compounds, 1.7% hits; in the data active = CPE inhibition above about 20%, passing the limit was not always enough; inconclusive = no clear call, values can overlap the other calls; tested in BHK-21 cells;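 also: 0% = median of neutral control wells and 100% = median of positive control wells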
ERp5 block = inhibitors of human ERp5 | Q15084 | ERp5 insulin aggregation, absorbance 650 nm, 90 min | inhibition, % at 9.99 µM | 350,000 compounds, 0.05% hits | AID 651711;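 active = mean replicate inhibition above about 25%, with every replicate also reaching it, limit read from the data, passing the limit was not always enough; inconclusive = only one of those two criteria met; inactive = neither criterion met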
PDI inh = PDI (human) enzyme inhibition. P07237. inhibition, % at 10 µM. PDI insulin aggregation turbidity, A650, 90 min. 350,000 compounds, 0.052% hits;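 active = mean inhibition across replicates of 30% or more, whatever share of single replicates reach that level; inconclusive = mean inhibition below 30% while every single replicate reaches 30%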
Target sequence (P07237 whole entry, looked up): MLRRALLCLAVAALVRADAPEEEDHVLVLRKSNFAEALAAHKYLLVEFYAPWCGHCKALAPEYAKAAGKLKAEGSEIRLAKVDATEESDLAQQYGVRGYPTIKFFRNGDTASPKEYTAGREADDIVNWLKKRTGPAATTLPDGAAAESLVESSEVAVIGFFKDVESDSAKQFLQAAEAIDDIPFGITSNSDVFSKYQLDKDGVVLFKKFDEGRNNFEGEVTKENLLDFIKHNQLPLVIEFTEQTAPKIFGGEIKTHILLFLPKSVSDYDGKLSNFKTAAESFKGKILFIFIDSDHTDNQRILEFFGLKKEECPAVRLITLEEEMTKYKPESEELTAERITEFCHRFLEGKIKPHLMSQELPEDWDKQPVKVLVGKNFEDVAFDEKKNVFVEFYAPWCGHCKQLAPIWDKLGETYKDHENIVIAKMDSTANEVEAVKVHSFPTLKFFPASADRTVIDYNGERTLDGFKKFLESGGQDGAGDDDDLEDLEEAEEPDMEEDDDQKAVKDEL
The depositor's hits bear a star; ? = inconclusive; . = no result given; ! = not confirmed by another sample. Shown are actives, neighbours in structure and some others; about 1.8% of the full set was active somewhere.

SMILES	ERAP1 inh	MLL AF4-AF9 inh	DENV2 CPE rescue	ERp5 block	PDI inh
CCC(=O)N1[C@@H]2Cn3c(ccc(-c4cccnc4)c3=O)[C@H]1[C@@H](C(=O)N1CCc3ccccc3C1)[C@@H]2CO	0	0	1	-4	.
COCCN(CC(=O)Nc1cccc(C)c1C)C(=O)CN1C(=O)NC2(CCCCC2)C1=O	45*	-2	-1	-1	8
COc1ccc(NC(=O)N(C)C[C@H]2OCc3ccccc3-c3ccccc3C(=O)N([C@@H](C)CO)C[C@@H]2C)c(OC)c1	.	.	18	6	.
O=C(Nc1ccccc1F)N[C@@H]1CC[C@H](CC(=O)N2CCCCC2)O[C@@H]1CO	7	-1	.	-3	.
C[C@@H]1CCCCO[C@@H](CN(C)C(=O)Nc2ccc(C(F)(F)F)cc2)[C@H](C)CN([C@@H](C)CO)C(=O)c2cc(NS(=O)(=O)c3ccccc3)ccc2O1	-6	-9	54*	-1	.
COCC#Cc1cnc2c(c1)C(=O)N([C@H](C)CO)C[C@H](C)[C@@H](CN(C)C(=O)NC1CCCC1)O2	0	-4	-2	-10	.
COc1ccc(/C=C(\NC(=O)c2ccccc2)C(=O)OC[C@@H]2CCC[N+]3(C)CCCCC23)cc1OC (stereo partly specified)	39*	-1	-5	2	3
COC(=O)C1=C(C)N(Cc2ccccc2C(F)(F)F)C(=NCc2ccc(OC)cc2)NC1c1ccc(Cl)cc1 (stereo unspecified)	2	.	-3	-1	.
C[C@H]1CN([C@@H](C)CO)S(=O)(=O)c2ccc(C#Cc3ccccc3)cc2O[C@H]1CN(C)C(=O)CN(C)C	0	18	-2	3	.
C[C@@H]1CN([C@H](C)CO)S(=O)(=O)c2ccc(-c3ccc(F)cc3)cc2O[C@H]1CN(C)C(=O)Nc1ccccc1F	-1	-1	-8	0	.
CC1CCc2sc(C(=O)NN=C3CCCC3)cc2C1 (stereo unspecified)	-8	-2	52*	-9	-5
COc1cccc(-c2ccc([C@H]3[C@H]4CNCC(=O)N4[C@H]3CO)cc2)c1	0	-2	22*	5	.
C[C@@H]1CN([C@@H](C)CO)C(=O)c2cccc(NC(=O)C3CCCCC3)c2O[C@@H]1CN(C)C(=O)NC1CCCCC1	-3	-4	33*!	5	7
O=[N+]([O-])c1ccc(OCCCCCN2CCOCC2)cc1	-2	1	26*	-2	-22
CN(C)C(=O)[C@H]1[C@H](CO)[C@H]2Cn3c(ccc(-c4cccc(F)c4)c3=O)[C@H]2N1C(=O)c1cnccn1	3	-8	30*	-2	.
O=C(NCC[C@H]1CC[C@@H](NC(=O)c2ccc3c(c2)OCO3)[C@H](CO)O1)Nc1cc(F)ccc1F	0	5	4	5	.
COc1cccc(-c2ccc([C@@H]3[C@H](CO)N4CCCCN(C(=O)c5ccc(F)cc5)C[C@@H]34)cc2)c1	2	-3	41*	-1	.
C[C@@H]1CN([C@H](C)CO)C(=O)c2cccc(NC(=O)C3CC3)c2O[C@@H]1CN(C)S(=O)(=O)c1cn(C)cn1	0	-1	-3	0	.
Cc1ccc(S(=O)(=O)N(C)C[C@@H]2Oc3cc(C4=CCCC4)ccc3S(=O)(=O)N([C@H](C)CO)C[C@H]2C)cc1	-3	1	79*	-1	.
O=C(c1ccccc1F)N1C[C@@H]2[C@H](c3ccccc31)[C@H](CO)N2C(=O)c1cccnc1	2	-2	-12	0	.
O=C(NNC(=O)c1ccccc1F)c1ccc(-c2ccccc2Cl)o1	6	0	21*	2	0
CCOC(=O)c1sc(/N=C/N(C)C)c(C(=O)OCC)c1C	.	.	.	.	2
COc1ccc(S(=O)(=O)Nc2ccc3c(c2)C(=O)N([C@H](C)CO)C[C@@H](C)[C@@H](CN(C)Cc2ccncc2)OCCCC[C@@H](C)O3)cc1	-1	2	5	0	.
C[C@@H]1CCCCO[C@H](CN(C)C(=O)NC2CCCCC2)[C@H](C)CN([C@@H](C)CO)C(=O)c2cc(NC(=O)c3ccccc3)ccc2O1	.	.	43*	.	.
OC[C@H]1[C@H]2c3ccccc3NC[C@H]2N1CC1CCOCC1	-3	-1	21*	0	.
O=C(NCC(F)(F)F)[C@@H]1[C@@H](CO)[C@@H]2Cn3c(cccc3=O)[C@@H]2N1C(=O)C1CCCC1	0	-22	6	-3	.
COc1ccc(NC(=O)Nc2ccc3c(c2)C(=O)N([C@H](C)CO)C[C@H](C)[C@H](CN(C)C(=O)Nc2ccc(C(F)(F)F)cc2)OCCCC[C@H](C)O3)cc1	-4	-13	48*	-2	.
